Data as given in PubChem BioAssay (Tox21).
Calls of active or inactive are those of the source. Where a call stands in place of a potency, no number is given. The call rests on the fitted dose curve.

Target: Gonadotropin-releasing hormone receptor (Homo sapiens) (UniProt P30968)
Test: Human gonadotropin-releasing hormone receptor (GnRHR) small molecule agonists, calcium flux assay in GnRHR-HEK293 cells (AID 1920063); further: nearly all actives have a fitted effect of over 35% in size
Summary of the method: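 Compounds dissolved in DMSO are pin-transferred onto dye-loaded GnRHR-HEK293 cells, which were seeded 18 h before at 37 C/5% CO2. Calcium signal is read as fluorescence intensity at 1 s intervals for 3 min.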

Chain of Gonadotropin-releasing hormone receptor (Homo sapiens) (P30968 whole entry, looked up): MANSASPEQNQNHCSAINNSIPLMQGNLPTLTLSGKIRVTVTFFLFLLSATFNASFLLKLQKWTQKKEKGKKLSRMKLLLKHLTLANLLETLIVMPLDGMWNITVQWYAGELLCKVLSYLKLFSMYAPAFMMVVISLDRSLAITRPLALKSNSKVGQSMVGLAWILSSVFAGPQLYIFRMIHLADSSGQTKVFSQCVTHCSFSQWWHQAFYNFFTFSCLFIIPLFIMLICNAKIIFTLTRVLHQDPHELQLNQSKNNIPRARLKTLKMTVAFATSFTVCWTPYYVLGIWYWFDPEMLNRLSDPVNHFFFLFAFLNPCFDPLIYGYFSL

SMILES	Potency
CCCCCCCC(=O)OCC(COC(=O)CCCCCCC)OC(=O)CCCCCCC	inactive
CC(C)C(=O)Nc1ccc([N+](=O)[O-])c(C(F)(F)F)c1	inactive
O=c1cc[nH]c(=S)[nH]1	inactive
CCCC(CCC)C(=O)O	inactive
CCCCOC(=O)CCCCCCCCC(=O)OCCCC	inactive
CCCCCC(N)=O	inactive
NC(N)=O	inactive
CC1=C(/C=C/C(C)=C/C=C/C(C)=C/C(=O)Nc2ccc(O)cc2)C(C)(C)CCC1	inactive
CCOCC(=O)O	inactive
C=CC[N+](C)(C)CC=C	inactive
Cc1ccc2c(c1)C(=O)OC2=O	inactive
NS(=O)(=O)O	inactive
CC(C)(C)[C@@H](O)[C@@H](Cc1ccc(Cl)cc1)n1cncn1	inactive
CCC(C)C=O (centres undefined)	inactive
CNC[C@H](O)c1cccc(O)c1	inactive
Cc1ccc(S(=O)(=O)NCl)cc1	inactive
CC(C)(N)CO	inactive
CCCCC(CC)COC(=O)c1ccc(N(C)C)cc1 (centres undefined)	inactive
CC(COc1ccccc1)N(CCCl)Cc1ccccc1 (centres undefined)	inactive
CCC(O)OC(O)CC (centres undefined)	inactive
CCOC(=O)/C=C\C(=O)OCC	inactive
Nc1ccc(C(=O)O)cc1	inactive
CCc1cccc(C)c1N	inactive
O=C(O)c1cccc([N+](=O)[O-])c1	inactive
O=[N+]([O-])c1ccccc1C(F)(F)F	inactive
C=C(C)C(=O)OCCC[Si](OC)(OC)OC	inactive
O=c1c(O)c(-c2ccc(O)c(O)c2)oc2cc(O)cc(O)c12	inactive

SMILES	Potency
O=C1O[C@H]([C@H](O)CO)C(O)=C1O	inactive
Cc1ccc([N+](=O)[O-])cc1S(=O)(=O)O	inactive
CCCCCC1C(=O)CCC1CC(=O)OC (centres undefined)	inactive
c1ccc2[nH]ccc2c1	inactive
CCCCCCCCCC(=O)O	inactive
CC(C)(Oc1ccc(Cl)cc1)C(=O)O	inactive
CCc1cc(C(N)=S)ccn1	inactive
COC(=O)CCCCC(=O)OC	inactive
Fc1ccc(Br)cc1	inactive
Cc1cc(C)c(C)cc1C	inactive
CNC[C@H](O)[C@@H](O)[C@H](O)[C@H](O)CO	inactive
CNNCc1ccc(C(=O)NC(C)C)cc1	inactive
CCCC[P+](CCCC)(CCCC)CCCC	inactive
CC/C(=C(\c1ccccc1)c1ccc(OCCN(C)C)cc1)c1ccccc1	inactive
Cc1ccc(C)c(O)c1C	inactive
Cc1c(OCC(F)(F)F)ccnc1CS(=O)c1nc2ccccc2[nH]1 (centres undefined)	inactive
C[Si](O[Si](C)(C)C)O[Si](C)(C)C	inactive
CC[C@H](C)C(=O)O[C@H]1C[C@@H](C)C=C2C=C[C@H](C)[C@H](CC[C@@H]3C[C@@H](O)CC(=O)O3)[C@H]21	inactive
CCCN(CCC)C(=O)SCC	inactive
Oc1ccccc1	inactive
CCCCOC(=O)c1ccc(N)cc1	inactive
Cc1ccc(C)c(S(=O)(=O)O)c1	inactive
CS(=O)(=O)c1ccc([C@@H](O)[C@@H](CO)NC(=O)C(Cl)Cl)cc1	inactive
CCOC(=O)NNc1nncc2ccccc12	inactive
CC(C)(CO)COC(=O)C(C)(C)CO	inactive
CC(CCO)CC(C)(C)C (centres undefined)	inactive
N[C@@H](Cc1cc(I)c(Oc2ccc(O)c(I)c2)c(I)c1)C(=O)O	inactive
